Assays:
Conditions in all cases: concentration: 1 μM, replicates: in singlicate; n = 1
PRKCI = test system: PRKCI
PRKCQ = test system: PRKCQ
PRKD1 = test system: PRKD1
PRKD2 = test system: PRKD2
PRKD3 = test system: PRKD3
PRKG1 = test system: PRKG1
PRKG2 = test system: PRKG2
PRKR = test system: T1, PRKR
T1 construct: gene EIF2AK2

PRKX = test system: PRKX
PRP4 = test system: PRP4
PYK2 = test system: T2, PYK2
T2 construct: gene PTK2B

QSK = test system: QSK
RAF1 = test system: RAF1
RET = test system: RET
RIOK1 = test system: RIOK1
RIOK2 = test system: RIOK2
RIOK3 = test system: RIOK3
RIPK1 = test system: RIPK1
RIPK2 = test system: RIPK2
RIPK4 = test system: RIPK4
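Note: KINOMEscan kinase panel screen.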

SMILES	%Inh (PRKCI) [%]	%Inh (PRKCQ) [%]	%Inh (PRKD1) [%]	%Inh (PRKD2) [%]	%Inh (PRKD3) [%]	%Inh (PRKG1) [%]	%Inh (PRKG2) [%]	%Inh (PRKR) [%]	%Inh (PRKX) [%]	%Inh (PRP4) [%]	%Inh (PYK2) [%]	%Inh (QSK) [%]	%Inh (RAF1) [%]	%Inh (RET) [%]	%Inh (RIOK1) [%]	%Inh (RIOK2) [%]	%Inh (RIOK3) [%]	%Inh (RIPK1) [%]	%Inh (RIPK2) [%]	%Inh (RIPK4) [%]
COc1cc2ncn(-c3cc(OCc4sccc4Cl)c(C(N)=O)s3)c2cc1OC [GSK448459]	10	0	0	0	0	14	13	0	0	26	0	7	12	26	91.8	13	61	0	3	15
COc1cc2c(cc1OCCN1CCN(C)CC1)ncc1c3ccc(C#N)cc3[nH]c21	22	17	0	0	10	0	13	30	19	79	2	67	0	29	93.1	24	85	14	49	15
O=C1Cc2cc(Nc3nc(NCc4cccc(S(=O)(=O)C(F)(F)F)c4)ncc3C(F)(F)F)ccc2N1	0	4	16	0	26	0	1	0	0	10	6	0	0	5	0	35	0	2	0	0
CSc1ccc(-c2cc3ncnc(SCC(=O)O)c3s2)cc1	0	0	18	0	9	0	0	0	0	0	13	0	0	8	0	0	0	0	0	0
NS(=O)(=O)c1cccc(-c2ccc3nccc(-c4cccc(S(N)(=O)=O)c4)c3c2)c1 [GW867253]	0	0	0	0	0	28	0	4	0	0	12	13	0	0	0	0	0	0	3	0
COc1ccc(S(=O)(=O)NC2CCN(c3cc(C)nc(Nc4cccc(C#N)c4)n3)CC2)cc1.O=C(O)C(F)(F)F [GSK1653539]	3	0	60	19	48	0	0	1	0	3	1	6	0	0	5	0	0	5	0	0
Cc1nnc(-c2ccc3occ(-c4ccc(C(C)O)cc4)c3c2)o1 (stereo not drawn)	12	5	11	20	0	10	34	0	0	0	2	5	100	11	0	36	0	1	20	0
O=C1NC(=O)C(N2CCc3ccccc32)=C1c1cccc(Cl)c1 [SB-408010]	1	29	4	6	3	0	0	0	0	8	12	0	0	4	5	0	30	0	0	0
COCCNC(=O)c1ccc(-c2cc(C(=O)NC3CC3)cc(F)c2C)cc1 [GW868318]	9	2	2	0	0	7	27	4	0	0	4	26	7	0	0	7	0	0	8	47
O=C(Nc1cccc(-c2nn3ncccc3c2-c2ccnc(Nc3cccc(C(F)(F)F)c3)n2)c1)c1c(F)cccc1F [GSK299495]	19	49	16	0	14	0	0	0	0	71	23	9	86	64	22	0	0	8	86	15
c1ccc(-c2n[nH]cc2-c2ccnc3ccccc23)nc1 [GW271431]	0	0	1	14	38	0	8	0	0	5	9	0	2	0	58	11	26	20	23	2
CCCCCc1nc2c(N)ncnc2n1CCCCC [SKF-97255]	8	0	0	0	0	0	0	0	0	3	21	7	11	0	0	0	0	0	22	7

— publication PMC5540273 (PLoS ONE, 2017)
